Sampled rows, rich in hits. Any-hit rate of the full collection: about 5.9%.
NR0B1 inh: inhibits human nuclear receptor DAX1. inhibition, % at 6.75 µM. 340,000 compounds, 0.99% hits. P51843. HEK293 Gal4-DAX1 luciferase reporter, luminescence;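 active = inhibition above the mean over all tested compounds plus 3 SD, cut at about 4.2% in these data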;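 also: 0% = DAX1-transfected cells with DMSO and 100% = empty-vector control cells with DMSO; inhibition shows as a rise in luminescence from relieved DAX1 repression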
AHR act: human AHR activation; activation, % at 5 µM; 320,000 compounds, 2.5% hits; AHR-responsive luciferase reporter cells, luminescence; AID 2796; in the data active = activation above about 47%;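 also: 0% = vehicle wells and 100% = reference agonist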
Target sequence (P35869 whole entry, looked up): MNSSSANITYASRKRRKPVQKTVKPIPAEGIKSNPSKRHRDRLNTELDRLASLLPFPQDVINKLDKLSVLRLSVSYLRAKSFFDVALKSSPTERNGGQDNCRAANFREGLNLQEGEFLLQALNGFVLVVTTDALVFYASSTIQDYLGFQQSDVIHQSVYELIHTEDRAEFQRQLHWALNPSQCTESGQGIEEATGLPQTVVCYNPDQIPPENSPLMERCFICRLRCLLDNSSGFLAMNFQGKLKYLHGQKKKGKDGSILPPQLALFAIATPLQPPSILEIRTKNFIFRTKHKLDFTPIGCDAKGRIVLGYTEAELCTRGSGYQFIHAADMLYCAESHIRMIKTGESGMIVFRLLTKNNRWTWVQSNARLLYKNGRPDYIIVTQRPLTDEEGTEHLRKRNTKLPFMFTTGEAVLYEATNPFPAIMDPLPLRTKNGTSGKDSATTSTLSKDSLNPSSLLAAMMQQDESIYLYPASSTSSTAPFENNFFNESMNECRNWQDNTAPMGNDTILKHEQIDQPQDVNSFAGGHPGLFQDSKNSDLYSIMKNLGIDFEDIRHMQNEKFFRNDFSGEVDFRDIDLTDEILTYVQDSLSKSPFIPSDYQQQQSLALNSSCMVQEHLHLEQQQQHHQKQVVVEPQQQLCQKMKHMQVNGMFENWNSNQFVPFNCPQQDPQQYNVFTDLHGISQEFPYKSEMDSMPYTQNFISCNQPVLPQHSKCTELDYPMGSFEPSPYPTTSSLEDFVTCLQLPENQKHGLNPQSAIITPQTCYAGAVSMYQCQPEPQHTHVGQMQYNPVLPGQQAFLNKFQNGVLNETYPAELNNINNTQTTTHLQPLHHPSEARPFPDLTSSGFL
HSP90 refold inh: HSP90 refolding inhibition in rabbit reticulocyte lysate. luciferase refolding luminescence, 3 h. inhibition, % at 5.6 µM. AID 1789. 290,000 compounds, 0.91% hits;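 active = inhibition above the screen-wide mean plus 3 SD, computed separately per campaign, cut at about 16% in these data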;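 also: 0% = DMSO wells and 100% = 60 µM geldanamycin wells; inhibitors lower the luminescence because luciferase stays unfolded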
HSF-1 act: increases HSF-1 driven luciferase reporter signal; NIH3T3-HGL HSF-1 luciferase reporter, MG132, 8 h; 100% = twice DMSO control signal; activation, % at 9 µM; 300,000 compounds, 1.7% hits; AID 504408;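 active = mean replicate activation of at least 50% with a set share of replicates each reaching 50%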;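 also: 0% = median of the neutral control wells and 100% = twice that signal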
FXN GAA850 act: increases GAA850 frataxin promoter reporter activity. HEK293 lucGAA850 FXN promoter luciferase reporter, 24 h; percent of 10 µM SAHA response. activation, % at 6 µM. 360,000 compounds, 0.56% hits. AID 540364;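 active = activation above the average of all compounds screened plus 3 SD, cutoff fixed separately per campaign, cut at about 7.5% in these data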;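 also: 0% = DMSO wells and 100% = 10 µM SAHA wells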
HSF1 inhib: HSF1 inhibition; NIH3T3-HGL HSE-luciferase, MG132-induced, luminescence 8 h; hits give low values; activity change, negative = inhibition, % at 7.5 µM (by protocol); 300,000 compounds, 0.77% hits;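 active = more than half of replicate wells show activity change below -50%, luminescence cut by over half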;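 also: luciferase reports HSF-1 transcriptional activity via heat shock element; 0% = median of DMSO wells and -100% = zero luminescence signal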
Active calls of the source: *; / = no result given.

SMILES	NR0B1 inh	AHR act	HSP90 refold inh	HSF-1 act	FXN GAA850 act	HSF1 inhib
COc1cc(-c2cc(-c3ccc(O)cc3)nc(N)c2C#N)ccc1O	0	3	-1	22	6	10
Cc1ccccc1OCCSc1nnc(-c2cccnc2)n1N	0	54*	2	/	1	/
N#Cc1ccccc1NC(=S)NC(=O)C1CCC1	4.3*	/	3	/	0	/
CCn1c2ccccc2c2cc(N=C3SC(CC(=O)Nc4ccccc4OC)C(=O)N3CCOC)ccc21 (stereo unspecified)	0	62*	-2	-2	-1	2
COc1cc(/C=C/C(=O)N2CCOCC2)ccc1OCc1ccccc1	-1	2	-6	75*	4	46
CCc1ccc(NC(=O)Cc2cn(C)c3ccccc23)cc1	-1	37	3	20	-2	10
CCC(=O)Nc1nnc(/C=C/c2ccccc2)s1	5.3*	7	-3	25	4	-1
Cc1cc(C)n2cc(CSc3ccc(Cl)cc3)nc2n1	0	6	4	8	2	6
O=C(Nc1cc(NC(=O)c2ccccc2F)ccc1Cl)c1ccccc1	-1	79*	-3	-3	1	-4
COCCn1c(SCC(=O)NCc2ccc3c(c2)OCO3)nnc1-c1c[nH]c2ccccc12	0	2	0	-14	-1	-4
Cc1cc(C)cc(OCCN2CCOCC2)c1	0	-1	-2	-7	-1	2
Nc1ncc2c(n1)CCN(c1ccc([N+](=O)[O-])cc1)C2	2	1	3	28	3	7
Cc1nnc(N2CCC(C(=O)N3CCCCC3)CC2)c2nn(-c3ccc(Cl)cc3)c(C)c12	0	-1	-4	17	1	2
Nc1nnc(SCC(=O)OCC(=O)Nc2ccccc2)s1	1	-3	2	40	1	1
O=C(CNS(=O)(=O)c1ccccc1)NCc1cccnc1	0	1	-2	-24	1	-10
Cc1cccc(C(=O)N(c2ccccn2)C(C)c2ccco2)c1 (stereo unspecified)	-1	4	-6	4	2	7
Cc1[nH]c2ccccc2c1/C=C/C(=O)c1ccncc1	0	56*	5	-5	1	4
CC(C)C[C@H](NC(=O)c1[nH]cnc1C(=O)Nc1ccccc1F)C(=O)OC(C)(C)C	2	/	/	/	1	/
Cc1ccc2cn[nH]c2c1[N+](=O)[O-]	4.9*	39	8	1	1	-11
CC(c1nnc(SCC(=O)Nc2cc([N+](=O)[O-])ccc2F)n1Cc1ccccc1)N(C)C (stereo unspecified)	2	-1	-1	-1	1	-1
COc1cc(NC(=O)Cc2cccs2)ccc1-n1cnnn1	0	8	-1	76*	0	38
O=C(CNC(=O)c1ccco1)Nc1ccc(N2CCCCCC2)cc1	4.7*	7	/	/	0	/
Cc1cccc(NC(=O)CN2CCN(C(=O)CN3C(=O)NC4(CCCCC4C)C3=O)CC2)c1C (stereo unspecified)	1	/	/	/	0	/
Fc1ccccc1N1CCN(Cc2cc(-c3ccccc3)on2)CC1	0	0	2	-80	3	-75*
CCOc1ccccc1NC(=O)c1csc(C)c1C	1	71*	1	2	1	2
SMILES	NR0B1 inh	AHR act	HSP90 refold inh	HSF-1 act	FXN GAA850 act	HSF1 inhib
CCC(=O)c1ccc(Oc2nc3c(c(=O)n(C)c(=O)n3C)n2CC)cc1	-1	61*	-1	-32	-1	-17
CNC(=S)N/N=C(\C)c1ccc(-n2ccnc2)cc1	3	6	2	-16	1	-12
Cc1nc(NC(=O)c2ccc3c(c2)OCO3)ccc1Br	4.3*	14	-2	47	1	30
COC(=O)c1ccccc1NC(=O)COC(=O)C1CCCCC1	4.4*	1	1	1	0	-5
Cc1cc(C(=O)N/N=C/c2cc(Br)ccc2OC(=O)c2ccccc2)n[nH]1	-1	42	-2	/	-4	/
O=C(CSc1nnnn1CCCO)Nc1ccc2c(c1)OCO2	1	55*	-2	-56	0	-46
CCC(/C=N/NC(=O)c1ccccc1F)CC	5.3*	8	5	8	4	14
